Screening data: PubChem, National Center for Advancing Translational Sciences (NCATS)
NPC1 prom act – qHTS Assay for NPC1 Promoter Activators. Potency, µM (series often up to 9.22 µM), for the others: at the top dose activation, most hits filed as activators. AID 485313, 2010. Huh7 NPC1 promoter luciferase reporter, 24 h. 320,000 compounds, 2.4% hits; note: % of control where 0% means no effect; nearly all actives have a fitted effect of over 60% in size
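Luminescence read-out of NPC1 promoter-driven luciferase in stably transfected Huh7 cells; compounds delivered in DMSO and left 24 h at 37C, 5% CO2, qHTS titration format.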
ELG1 genotox – qHTS screen for small molecules that induce genotoxicity in human embryonic kidney (HEK293T) cells expressing luciferase-tagged ELG1; HEK293T ELG1-luciferase reporter, luminescence, 16 h; 330,000 compounds, 1.3% hits; Potency, µM (titrated, usually from 46 µM), for the others: at the highest dose activity change, positive = activation, actives largely listed as activators; AID 504466, 2011; note: % of control where 0% means no effect; nearly all actives have a fitted effect of over 60% in size
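Genotoxic stress is detected as increased luminescence from luciferase-tagged ELG1 in HEK293T cells, measured with ONE-Glo after a 16 hr treatment at 37 °C.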
FLuc counter – qHTS profiling assay for firefly luciferase inhibitor/activator using purifed enzyme and Km concentrations of substrates (counterscreen for miR-21 project); Potency, µM (doses to about 57.5 µM), inactives show at the top dose activity change, negative = inhibition, most hits filed as inhibitors; Luciferin 4-monooxygenase (Photinus pyralis), P08659; purified FLuc, Km substrates, luminescence inhibition; AID 588342, 2011; 360,000 compounds, 6.9% hits;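 note: plate controls were vehicle for no effect and reference inhibitor for full effect; nearly all actives have a fitted effect of over 55% in size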
Target sequence (P08659 whole entry, looked up): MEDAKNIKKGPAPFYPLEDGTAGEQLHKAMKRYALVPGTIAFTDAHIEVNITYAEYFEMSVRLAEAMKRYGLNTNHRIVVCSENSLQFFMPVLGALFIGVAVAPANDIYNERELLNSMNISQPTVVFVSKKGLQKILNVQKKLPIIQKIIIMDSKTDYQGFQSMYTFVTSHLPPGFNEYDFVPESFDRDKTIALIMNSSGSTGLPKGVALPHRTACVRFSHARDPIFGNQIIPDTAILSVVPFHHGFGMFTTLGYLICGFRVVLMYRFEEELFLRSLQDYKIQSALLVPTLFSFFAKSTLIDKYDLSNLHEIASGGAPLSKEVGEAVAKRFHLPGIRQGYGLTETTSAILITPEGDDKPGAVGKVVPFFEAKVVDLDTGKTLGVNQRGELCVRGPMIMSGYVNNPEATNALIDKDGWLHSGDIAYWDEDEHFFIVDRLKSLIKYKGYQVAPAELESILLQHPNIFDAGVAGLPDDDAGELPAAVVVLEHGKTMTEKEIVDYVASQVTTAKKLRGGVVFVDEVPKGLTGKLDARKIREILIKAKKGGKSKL
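Purified P. pyralis luciferase, 10 nM final, with Km-level 10 uM D-luciferin and 10 uM ATP in 50 mM Tris acetate pH 7.5, 10 mM Mg acetate, 0.01% Tween-20, 0.05% BSA; 6-point qHTS titration about 60 µM downward; luminescence read.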
ELG1 repair inh – qHTS screen for small molecules that inhibit ELG1-dependent DNA repair in human embryonic kidney (HEK293T) cells expressing luciferase-tagged ELG1; HEK293T ELG1-luciferase reporter, luminescence, 16 h; DNA damage induced by 5-fluorouridine; Potency, µM (highest dose often 46.1 µM), for inactives: top-dose activity change, negative = inhibition, actives largely listed as inhibitors; 330,000 compounds, 2.3% hits; note: % is set by controls: 0 for no effect and ±100 for the full control effect; nearly all actives have a fitted effect of over 55% in size
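In this reporter screen, reduction of luminescence relative to DMSO vehicle indicated activity. Compounds and 5-fluorouridine were added together to 2,000 cells per well, incubated for 16 hr at 37 °C, then developed with ONE-Glo.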
Rab9 promoter act – qHTS Assay for Rab9 Promoter Activators; 320,000 compounds, 2.8% hits; Huh7 Rab9 promoter-luciferase reporter, luminescence, 24 h; Potency, µM (series often up to 9.22 µM), for the others: at the highest dose activation, negative = inhibition, most hits filed as activators; note: % of control where 0% means no effect; nearly all actives have a fitted effect of over 60% in size
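Luciferase signal after 10 min detection reagent at ambient indicates Rab9 promoter upregulation; stably transfected Huh7 cells were treated 24 h with compound in DMSO at 37 °C, 5% CO2.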
SMN2 splice enh – qHTS Assay for Enhancers of SMN2 Splice Variant Expression; HEK293 SMN2-luciferase splicing reporter, luminescence, 30-36 h; 210,000 compounds, 2.8% hits; Potency, µM (titrated, usually from 46.1 µM), for inactives: at the top dose activity change, positive = activation, actives largely listed as activators; note: % of control where 0% means no effect; nearly all actives have a fitted effect of over 55% in size
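HEK293 cells carry an SMN2 minigene-luciferase reporter in which exon 7 inclusion puts luciferase in frame. Cells were seeded at 2000 cells/well, attached for 10-12 hours, then exposed to compounds for 30-36 hours at 37C before ONE-Glo luminescence.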
* hit, by the source's call; ? = inconclusive; · = no result shown; [ ] = another dose, or the depositor's remark. The list is not random: actives were taken first. Their share in the collection is about 9.3%. Calls come from the whole dose curve; as a rule, active = well fitted curve in the direction sought with a large enough effect; inconclusive = small, poorly fitted or top-dose-only effect, or another doubt; inactive = no such curve, though single readings can be large; an effect the other way counts as inactive or inconclusive. Potency is the fitted concentration of half-maximal effect.

SMILES	NPC1 prom act	ELG1 genotox	FLuc counter	ELG1 repair inh	Rab9 promoter act	SMN2 splice enh
CN1CCC(N(C)C(=O)/C=C/c2cn(-c3ccccc3)nc2-c2cccs2)CC1	2.8%	9.9%	?	7.8%	-0.9%	-34.7%
CCOC(=O)CC1=NN(c2ccccc2)C(=O)C1	-1.1%	-2.5%	-2.4%	-1.9%	1.2%	4.7%
c1cc2c(cc1-c1csc(NNC3=NCCCCC3)n1)OCCO2	8.1%	15.0%	19µM*	?	?	16.9%
C#CCNC(=O)/C=C/c1ccc(C)cc1	3.16µM*	?	10.7µM*	?	3.98µM*	12.6µM*
Cc1ccc(N/C=C/C(=O)c2ccco2)c(O)c1	3.16µM*	3.66µM*	0.757µM*	?	1.78µM*	·
O=C(CCSc1ccccc1)NC1CCCCCC1	-0.1%	0.1%	10.7µM*	5.1%	-7.6%	1.6%
O=C(Nc1ccccc1)Nc1ccccc1Br	?	?	23.9µM*	?	3.98µM*	24.3%
CCOc1ccc(C(=O)COC(=O)Cc2n[nH]c(=O)c3ccccc23)cc1	-25.8%	4.7%	-13.6%	?	-18.8%	·
CCc1ccc(S(=O)(=O)Nc2ccc(-c3ccc(N4CCCC4)nn3)cc2)cc1	·	·	1.0%	·	·	·
Cc1cccc(-c2c(NC(=O)c3ccco3)oc3c(C)cccc3c2=O)c1	15.2%	-8.8%	-1.9%	-18.0%	-2.0%	·
OC(CN1C2=NCCCN2c2ccccc21)c1ccc(Cl)cc1 (stereo not given)	-2.4%	-11.4%	2.0%	3.4%	-3.4%	1.2%
COc1ccc(C(c2c(O)ccc3ccccc23)N2CCOCC2)c(OC)c1 (stereo not given)	-3.0%	?	12µM*	?	3.5%	?
Cc1ccc(C(=O)NC2=NCCS2)cc1	2.82µM*	?	10.7µM*	?	3.55µM*	·
COc1ccc(-c2csc(N(CCc3ccc(OC)c(OC)c3)C(=O)COc3ccccc3)n2)cc1	-4.7%	-6.8%	0.5%	?	-7.8%	-9.9%
CN(C)C(=O)[C@]1(C)C[C@H]1[C@H](NC(=O)CNC(=O)[C@@H]1CCCN1C(=O)[C@]1(C)C[C@H]1[C@H](NC(=O)OCc1ccccc1)c1ccccc1)c1ccccc1	·	·	·	·	·	-14.3%
Cc1cccc(C)c1N(Cc1ccccc1F)S(C)(=O)=O	-0.4%	-2.0%	0.0%	14.9%	-1.6%	-1.0%
O=C(Nc1ccc(Cl)cc1)C1C2CCCCC21 (stereo not given)	3.98µM*	?	4.78µM*	?	3.98µM*	·
COc1ccc(/C=C2\SC(=S)N(CCCCCC(=O)Nc3cc(C)on3)C2=O)cc1OC	-4.3%	3.1%	1.7%	0.7%	-6.6%	·
O=C(Nc1cccc(S(=O)(=O)N2CCCCC2)c1)c1ccc2c(=O)n3c(nc2c1)CCCCC3	-10.2%	-7.5%	?	4.11µM*	-20.4%	·
Cc1ccccc1Cn1cc(NC(=O)c2cc3nc(-c4ccco4)cc(C(F)(F)F)n3n2)cn1	-4.2%	1.7%	-2.0%	6.51µM*	2.7%	-4.7%
Cc1nccc(-c2cc(-c3ccc(Cl)cc3Cl)no2)n1	1.41µM*	?	2.39µM*	?	1.12µM*	·
O=C(c1ccco1)N1CCN(c2ncnc3scc(-c4ccc(F)cc4)c23)CC1	-2.3%	-2.7%	-2.2%	-18.1%	-3.6%	-3.3%
O=S(=O)(N/N=C/c1c(F)cccc1Cl)c1ccccc1	-0.4%	-4.3%	-5.8%	4.3%	-5.0%	-19.9%
Cc1noc(C)c1COc1cccc(C(=O)Nc2ccc(OCc3ccccc3)cc2)c1	-0.2%	-9.5%	8.49µM*	-12.8%	-1.1%	-8.4%
CCOc1ccc(NC(=O)CN(C)C(=O)CC2CCCCC2)cc1OCC	-1.5%	0.7%	2.4%	0.1%	-6.4%	·
SMILES	NPC1 prom act	ELG1 genotox	FLuc counter	ELG1 repair inh	Rab9 promoter act	SMN2 splice enh
COc1ccc(NC(=O)c2ncn[nH]2)cc1	13.9%	8.5%	15.1µM*	?	21.9%	10.5%
Cc1sc(NC(=O)C2CCCCC2)c(C#N)c1-c1ccccc1	?	?	6.75µM*	?	3.98µM*	?
c1csc(Cc2nn3c(-c4n[nH]c5c4CCC5)nnc3s2)c1	-1.1%	12.6%	-10.4%	?	12.1%	?
O=C(Nc1ncccc1O)c1ccc2c(c1)OCO2	3.98µM*	?	?	?	3.55µM*	·
COc1ccc2nc(C)cc(N3CCC(C(N)=O)CC3)c2c1	0.4%	0.6%	-2.1%	0.4%	-2.4%	-19.6%
CCOC(=O)c1c(NC(=O)CSc2ncnc3ccccc23)sc(C)c1C	0.0%	4.5%	0.7%	11.6µM*	-4.0%	-28.0%
COc1ccccc1-c1nc(-c2ccc(Br)o2)no1	3.55µM*	?	1.9µM*	?	0.891µM*	?
Cc1cc(=O)n2[nH]c(N)c(N=Nc3ccccc3)c2n1	-1.8%	-6.0%	?	-6.9%	2.2%	18.5%
O=C(NC1CC(=O)N(c2cccc(F)c2)C1)c1ccc(Br)o1 (stereo not given)	·	·	1.3%	·	·	·
CC(=O)Nc1cccc(NC(=S)Nc2ccc(F)c(Cl)c2)c1	-4.2%	0.1%	-4.3%	2.5%	10.5%	·
CCOC(=O)N1CCN(C(=O)c2ccc3nc(N4CCCCC4)sc3c2)CC1	20.8%	-1.5%	-15.1%	14.0%	14.2%	14.3%
CN(Cc1ccccc1)C(=O)c1cccc(NC(=O)C2CCCN(C(=O)OC(C)(C)C)C2)c1 (stereo not given)	·	-8.2%	·	25.9µM*	·	·
CCOc1ccccc1/C=C/c1onc(C)c1S(=O)(=O)N1CCC(C(=O)N(CC)CC)CC1	-6.9%	-5.5%	-0.4%	5.8µM*	-0.8%	·
c1ccc(-c2ccc(-c3cn4c(n3)CCC4)cc2)cc1	0.447µM*	?	0.849µM*	?	?	27.4%
Cc1cc(C(=O)COC(=O)[C@H](C)NC(=O)c2ccco2)c(C)n1Cc1ccco1	-1.9%	4.9%	7.57µM*	?	5.2%	4.0%
COc1ccc(-c2nn3c(-c4ccccc4)nnc3c3ccccc23)cc1	·	·	-4.0%	·	·	·
